Screening data (PubChem BioAssay)
In the library only some 5% were active in any assay of this set; here they are far more common.
SENP7 inh = inhibitors of human SENP7 protease. AID 434973. 330,000 tested, 1.5% active. recombinant SENP7, Z-RLRGG-aminoluciferin luminescence, 40 min. Q9BQF6. inhibition, % at 5 µM;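 active means inhibition above about 50% at the single test dose, limit read from the data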;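 further: plate controls were DMSO with enzyme for no effect and no enzyme buffer wells for full effect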
EBI2 antag = blocks human EBI2 receptor beta-arrestin signaling; EBI2 beta-arrestin recruitment, luminescence, 7a,25-OHC stimulated; inhibition, % at 5 µM; 360,000 tested, 0.81% active; in the data active means inhibition above about 38%;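 further: enzyme fragment complementation signal reports receptor beta-arrestin coupling in cells; 0% = agonist plus DMSO wells and 100% = wells without agonist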
SENP8 block-1 = inhibitors of human SENP8 protease | 330,000 tested, 1.2% active | purified SENP8, Z-RLRGG-aminoluciferin cleavage, luminescence | inhibition, % at 10 µM | Q96LD8; in the data active means inhibition above about 50%
AHR activator = activators of human aryl hydrocarbon receptor. 320,000 tested, 2.5% active. P35869. AHR-responsive luciferase reporter cells, luminescence. AID 2796. activation, % at 5 µM; in the data active means activation above about 47%;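 further: 0% = vehicle wells and 100% = reference agonist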
Target sequence (P35869 whole entry, looked up): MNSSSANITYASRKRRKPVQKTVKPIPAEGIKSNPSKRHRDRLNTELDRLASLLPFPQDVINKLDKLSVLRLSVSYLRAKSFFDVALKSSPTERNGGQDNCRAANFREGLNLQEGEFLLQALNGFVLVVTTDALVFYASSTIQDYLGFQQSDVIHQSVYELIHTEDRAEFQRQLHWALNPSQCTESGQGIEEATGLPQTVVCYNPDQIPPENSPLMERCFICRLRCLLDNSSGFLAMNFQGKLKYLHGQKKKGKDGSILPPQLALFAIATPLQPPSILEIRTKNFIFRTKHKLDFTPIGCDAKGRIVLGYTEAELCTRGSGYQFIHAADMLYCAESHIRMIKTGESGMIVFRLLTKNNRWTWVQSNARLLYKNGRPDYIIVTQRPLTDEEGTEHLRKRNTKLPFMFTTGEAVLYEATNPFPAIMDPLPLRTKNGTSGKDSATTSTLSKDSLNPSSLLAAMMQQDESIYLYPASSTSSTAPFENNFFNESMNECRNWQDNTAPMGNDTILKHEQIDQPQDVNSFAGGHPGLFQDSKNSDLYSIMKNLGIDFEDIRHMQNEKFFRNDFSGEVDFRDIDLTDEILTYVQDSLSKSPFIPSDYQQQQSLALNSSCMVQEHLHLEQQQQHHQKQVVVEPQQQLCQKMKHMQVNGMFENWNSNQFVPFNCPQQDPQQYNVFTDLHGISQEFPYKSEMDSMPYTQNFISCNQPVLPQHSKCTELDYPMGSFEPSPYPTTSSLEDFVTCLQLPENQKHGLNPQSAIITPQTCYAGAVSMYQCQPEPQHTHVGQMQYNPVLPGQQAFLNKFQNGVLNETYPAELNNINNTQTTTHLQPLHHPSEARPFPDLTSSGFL
SENP6 block = blocks the human protease SENP6 | Q9GZR1 | Recombinant SENP6 catalytic domain, aminoluciferin luminescence | inhibition, % at 10 µM | 330,000 tested, 1.8% active | AID 2599;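 active means inhibition above about 50% at the single tested dose, limit read from the data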;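 further: plate controls were DMSO wells with enzyme for no effect and DMSO wells lacking enzyme for full effect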
SENP8 block-2 = SENP8 (human) protease inhibition. Q96LD8. recombinant SENP8, Nedd8 substrate fluorescence. inhibition, % at 20 µM. 360,000 tested, 0.64% active; in the data active means inhibition mostly above about 40%, no sharp cut-off; inactive means mostly below about 27%
SENP8 inh conf = confirmation of human SENP8 protease inhibitors; shares compounds with SENP8 block-2; purified SENP8, Nedd8-AMC/pro-Nedd8 cleavage fluorescence, 30 min; inhibition, % at 25 µM; 1,400 tested, 15% active; AID 624319; in the data active means inhibition mostly above about 39%, no sharp cut-off; inactive means mostly below about 34%
* marks the source's active call; other numbers are inactive results; nt = no result given.

SMILES	SENP7 inh	EBI2 antag	SENP8 block-1	AHR activator	SENP6 block	SENP8 block-2	SENP8 inh conf
CN1CCN(CC(=O)n2c3c(c4ccccc42)CCCC3)CC1	4	-7	15	9	20	44*	38
CCOC(=O)Cn1c2ccc(OC)cc2c2nc3ccccc3nc21	3	7	-5	13	6	58*	11
O=c1[nH]cnc2c1ccn2C1OC(CO)C(O)C1O (stereo unspecified)	nt	-6	nt	nt	nt	41*	9
S=C(NNc1cccc(Cl)c1)NC1CCCCC1	-7	8	-5	3	0	49*	21
Cc1cc(C)n(-c2cc(N3CCN(S(=O)(=O)c4ccc(C)c(C)c4)CC3)ccc2[N+](=O)[O-])n1	9	2	-2	4	7	44*	13
O=C(COc1ccc(F)cc1F)Nc1cccnc1	-9	6	-10	-1	-11	2	nt
COc1cccc(C(=O)N/N=C/c2cn[nH]c2-c2ccc(OC)cc2OC)c1	4	-8	-7	32	6	-52	nt
CC(C)C[C@H]1CNC(=S)N1C[C@H]1CCCN1C[C@H](Cc1ccc(O)cc1)N1C[C@H](CC(C)C)N(CC2CCCCCC2)C1=S	nt	28	nt	nt	nt	17	nt
CSCCC(C(=O)Nc1c(C)cccc1C)N(Cc1ccccc1)Cc1ccccc1 (stereo unspecified)	nt	4	nt	nt	nt	20	nt
c1ccc(COc2ncnc3c2ncn3CCCN2CCN(c3ncccn3)CC2)cc1	nt	-5	nt	nt	nt	-10	nt
COc1ccc(C2CC(=O)c3cnc(N4CCc5ccccc54)nc3C2)cc1OC (stereo unspecified)	11	nt	-4	0	-9	nt	nt
CC(C)CNC(=O)c1cccc(NC(=O)c2ccc(Cl)c([N+](=O)[O-])c2)c1	-3	-12	-8	1	-10	6	nt
Cn1c(NNC(=O)c2c(F)cccc2F)cc(=O)n(C)c1=O	7	-11	6	1	-10	48*	48*
Cc1cc(C)n(-c2cc(N3CCN(C(=O)c4ccccc4C)CC3)ccc2[N+](=O)[O-])n1	-4	0	1	1	-20	53*	23
CCCCOC(=O)C1=C(C)NC(=O)NC1c1ccc([N+](=O)[O-])s1 (stereo unspecified)	-2	1	-9	29	-6	16	nt
C=CCN1C=CC(=CC=C(C#N)C#N)C=C1	1	15	-3	2	-4	56*	10
NNc1nnc2c3cc(F)ccc3n(Cc3ccccc3)c2n1	-10	0	-4	3	11	37*	14
Cn1c(=O)c(Nc2ccc(O)cc2)c2c3c(cccc31)C(=O)c1ccccc1-2	6	15	-9	29	1	45*	15
CC(=O)CCc1ccc(OCC(O)CNCCOc2ccc(C)cc2)cc1 (stereo unspecified)	-8	1	0	0	-34	7	nt
CCCCOc1cc(NCc2ccccc2)c2ncn(C(C)C)c2c1	18	-41	8	3	-3	51*	65*
O=C(O)c1c(NC(=O)c2cccc3ccccc23)sc2c1CCC2	0	-1	18	15	35	10	nt
O=C(O)CC1c2ccccc2CCN1S(=O)(=O)c1cccs1 (stereo unspecified)	-6	0	-3	-1	-16	43*	-9
COc1ccc2c(c1)-c1c(sn(-c3ccccc3)c1=S)C(C)(C)N2	-8	19	-7	4	2	12	nt
COc1ccc(C(=O)O/N=C(\N)c2ccc(Br)cc2)cc1	26	3	-1	1	26	14	nt
c1ccc(/N=C2\N=C(Nc3ccccn3)c3ccccc32)nc1	6	-9	7	0	29	42*	8
O=C(NC1CCCCC1)C1c2ccccc2OCC(=O)N1Cc1cccnc1 (stereo unspecified)	nt	-5	nt	nt	nt	-3	nt
CC1(C)[N+]([O-])=C2C(=[N+]([O-])C1(C)C)c1ccccc1/C2=N\O	-6	10	-4	-1	-20	48*	17
